# From PubChem BioAssay AID488899 (Broad Institute, 2010)
# Among all 330,000 compounds or so, about 2,800 (0.85%) were called active. The entries come from a sample that favours actives as a whole. Values without a mark were called inactive.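 Rule for the calls: active = mean inhibition across replicates of 60% or more, whatever share of single replicates reaches that level; inconclusive = some that reach 60%, reason not given; inactive = mean inhibition across replicates below 60%.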
# Assay: inhibitors of MITF-dependent TRPM1 promoter reporter, primary screen, cell-based, SK-MEL-5, single point, luciferase (AID 488899)
# Conditions: SK-MEL-5 TRPM1 promoter luciferase, 24 h; at 12.5 µM; hits give high values
row,SMILES,inhibition
1,CCCCN(C(=O)c1ccc(OC(F)(F)F)cc1)c1c(N)n(CCC)c(=O)[nH]c1=O,-1.56%
2,COc1ccc(C(=O)Nc2ccnn2C2CCN(Cc3ccncc3)CC2)cc1,-5.32%
3,Clc1cccc(-c2nc(NCC3CCCO3)c3ccccc3n2)c1 (stereo unspecified),-7.27%
4,CCOc1ccc(C(=O)CCC(=O)Nc2ccncc2)cc1,8.37%
5,O=[N+]([O-])c1cc2ccccc2nc1-c1ccccc1,-2.83%
6,Clc1ccc2nc(-c3ccccc3)nc(C(Cl)Cl)c2c1,90.9% (active)
7,O=C1NC(c2ccc(-c3ccccc3[N+](=O)[O-])o2)C(C(=O)c2ccc(Cl)cc2)C(O)(C(F)(F)F)N1 (stereo unspecified),12.2%
8,Brc1ccc2ncnc(NCc3cccnc3)c2c1,-1.36%
9,CC(=O)NC(CC(=O)Nc1nccs1)c1ccccc1 (stereo unspecified),-5.93%
10,CSc1nc(-c2ccccc2)nc(C(Cl)Cl)n1,87.8% (active)
11,CC(=O)Oc1c(C(=O)c2nnc(C)o2)c(=O)n(Cc2ccccc2)c2ccccc12,66% (active)
12,COc1ccc2nc(N3CCN(C(=O)c4ccc([N+](=O)[O-])o4)CC3)sc2c1,67.3% (active)
13,COC(=O)C(C)Oc1ccc2c(c1)O/C(=C\c1cccc(Br)c1)C2=O (stereo unspecified),-3.21%
14,Cc1nc(-c2nnc(SCC(=O)Nc3cc(C(F)(F)F)cc(C(F)(F)F)c3)n2C)cs1,6.42%
15,CCOc1ccc(N/C=C/C(=O)c2cc(OC)c(OC)c(OC)c2)cc1,4.18%
16,O=[N+]([O-])c1ccccc1/C=C/CN1CCCC(CO)C1 (stereo unspecified),3.33%
17,CC(C)(C)c1nnc2sc(SCC(O)=C(C#N)c3nc4ccccc4[nH]3)nn2c1=O,-7.27%
18,CCN(CC)CCCN=Cc1c(O)n(-c2ccc(C)cc2)c(=O)c2ccccc12,-6.61%
19,CCOC(=O)CN/C=C(\C#N)c1ccc(F)cc1,19.8%
20,CCC(=C/c1sc2ccc3ccccc3c2[n+]1C)/C=C1\Sc2ccc3ccccc3c2N1C,77.8% (active)
21,O=C(CC1Sc2ccccc2NC1=O)NNc1ccc(Cl)c(Cl)c1 (stereo unspecified),-0.562%
22,CCN(CC(=O)NCCCN1CCOCC1)S(=O)(=O)c1cc(Cl)ccc1Cl,12.6%
23,COc1cc(NC(=O)c2cncc(-c3ccc(C#N)cc3)c2)cc(C(=O)Nc2cccc(C(F)(F)F)c2)c1,71.3% (active)

row,SMILES,inhibition
1,Cn1c(NC(=O)c2ccccc2)nc2ccccc21,-26.1%
2,NC(=O)C1CCN(C(=O)c2cc(S(=O)(=O)N3CCN(c4ccccc4)CC3)ccc2Cl)CC1,4.66%
3,CC(=O)Nc1ccccc1Sc1ccc2c3c(cccc13)C(=O)N(c1ccc(C)cc1)C2=O,65.2% (active)
4,O=c1oc(/C=C/c2ccccc2)nc2ccccc12,-14.4%
5,O=C(NN=Cc1ccc([N+](=O)[O-])cc1)C1CC1,-20.4%
6,Cc1ccc(S(=O)(=O)N2CCN(C(=O)c3cc(S(=O)(=O)N4CCOCC4)ccc3F)CC2)cc1,3.63%
7,Cc1cc(C)cc(OCC(=O)NNC(=O)c2cc3ccccc3oc2=O)c1,-14.8%
8,CCOC(=O)N1CCN(c2c(NCCCN3CCCC(C)C3)c(=O)c2=O)CC1 (stereo unspecified),-5.22%
9,Cc1ccc(-c2nnc(-c3ccc(NC(=O)c4cccs4)cc3)o2)cc1,73.5% (active)
10,Cc1ccc(S(=O)(=O)N(CC(=O)Nc2cccc([N+](=O)[O-])c2)Cc2ccc(Cl)cc2)cc1,15.8%
11,CCNC(=S)NCC,5.56%
12,Cc1ccc(-c2nn(C(C)(C)C)c3ncnc(N)c23)cc1,3.91%
13,O=C(CCl)N(Cc1cccc([N+](=O)[O-])c1)c1cccc(Cl)c1,66.2% (active)
14,CC(=O)c1ccc(N2CCN(C(=O)CCNC(=O)Cn3ccc4ccccc4c3=O)CC2)cc1,0.055%
15,CC[C@]1(O)CC2CN(CCc3c([nH]c4ccccc34)[C@@](C(=O)OC)(c3cc4c(cc3OC)N(C=O)[C@H]3[C@@](O)(C(=O)OC)[C@H](OC(C)=O)[C@]5(CC)C=CCN6CC[C@]43[C@@H]65)C2)C1 (stereo partly specified),45.8%
16,Cc1ccc(S(=O)(=O)NCc2ccc(C(=O)NC3CCC(C)CC3)cc2)cc1 (stereo unspecified),-5.23%
17,COc1ccc2ccccc2c1/C=N/NC(=O)c1cc(C)[nH]n1,-14.1%
18,CCC1=Nc2cc(C(=O)NCCN3CCCC3)ccc2Sc2ccc(C)cc21,-15.3%
19,COc1ccc(CCN2CC(C(=O)OCC(=O)NCc3ccccc3Cl)CC2=O)cc1OC (stereo unspecified),-2.95%
20,O=C1c2ccccc2C(=O)N1CC1c2ccccc2CCN1S(=O)(=O)c1ccccc1 (stereo unspecified),-6.02%
21,O=C(CCNC(=O)c1ccc([N+](=O)[O-])cc1)NC1CCCCC1,8.98%
22,COc1ccccc1N1CCN(S(=O)(=O)c2ccc(Cl)cc2)CC1,8.65%
23,CSCCC(NS(=O)(=O)c1ccc(C)cc1)C(=O)N(C)CC(=O)Nc1ccccc1Br (stereo unspecified),11.6%

row,SMILES,inhibition
1,O=C(c1ccc2nc(N3CCOCC3)sc2c1)N1CCN(c2ccc(Cl)cc2)CC1,4.87%
2,Cc1ccc(C(C[N+](=O)[O-])c2c(C)cc3ccccn23)cc1 (stereo unspecified),40.1%
3,CCCCOc1ccc(C(=O)NN2CCN(C)CC2)cc1,-7.2%
4,O=C(NNC(=O)c1ccc(-n2cncn2)c([N+](=O)[O-])c1)c1ccccc1,-1.1%
5,CC(C)C(C(=O)NC1CCCCC1)N(CC1CCCO1)C(=O)CNS(=O)(=O)c1ccc(F)cc1 (stereo unspecified),10.3%
6,CCN(CC)CCn1c2ccc(Cl)cc2c2nc(C)sc21,6.02%
7,Nc1ccc2c(c1)C(O)c1ccc(Cl)cc1-2 (stereo unspecified),-6.14%
8,CCOC(=O)C1CCCN(C(=O)/C=C/c2ccc(OC)cc2)C1 (stereo unspecified),-11.1%
9,N#CCSc1nc(-c2ccccc2)nc2ccc(F)cc12,6.09%
10,COc1ccc(C(=O)OCC(=O)c2cc(C)n(CC3CCCO3)c2C)cc1[N+](=O)[O-] (stereo unspecified),-13.5%
11,CCCOc1ccc(C(=O)C(CCC(CNCC)C(=O)c2ccc(OCCC)cc2)CNCC)cc1 (stereo unspecified),102% (active)
12,O=[N+]([O-])c1ccc(C=NN=Cc2ccc([N+](=O)[O-])cc2)cc1,-1.22%
13,CC(C)CC[n+]1ccn(C2=C([O-])c3ccccc3C(=O)/C2=N\S(=O)(=O)c2ccccc2)c1,91.1% (active)
14,COc1ccc(S(=O)(=O)/N=C2\C=C(NS(=O)(=O)c3ccccc3)C(=O)c3ccccc32)cc1,12.7%
15,CC(=O)Nc1ccc(Nc2c3ccccc3nc3ccccc23)cc1,62.4% (active)
16,CC(C)OC(=O)CN1CCN(c2ccc(Cl)cc2)CC1,-22.1%
17,C[C@@H](NC(=O)c1nc[nH]c1C(=O)N1CCN(C(=O)OC(C)(C)C)CC1)c1ccccc1,-1.66%
18,CCc1nc(Nc2ccc(NC(C)=O)cc2)c2oc3ccccc3c2n1,5.96%
19,C#CCOCCOCCOCCNc1nc(N2CCN(C(=O)CCCCCCCCCCNC(=O)[C@H]([C@@H](C)CC)n3cc(CCCCN=C(N)N)nn3)CC2)nc(N2CCN(C(=O)CCCCCCCCCCNC(=O)[C@H](CO)n3cc(CCCSC)nn3)CC2)n1,72.9% (active)
20,O=[N+]([O-])c1cccc(C=NN=Cc2ccccc2O)c1,-42.5%
21,COC(=O)COc1ccc2c(=O)c(Oc3ccccc3Br)coc2c1,-0.261%
22,CCN(C(=O)COC(=O)Cc1c(F)cccc1Cl)c1c(N)n(Cc2ccccc2)c(=O)[nH]c1=O,-2.14%
23,COc1ccc(CNC(=O)CN2C(=O)c3ccccc3S2(=O)=O)cc1,13.6%

row,SMILES,inhibition
1,COC(=O)c1ccc(NCc2cc(O)ccc2O)cc1,-5.57%
2,N#Cc1ccc(Oc2ccc(C(F)(F)F)cc2NC(=O)c2ccc(F)cc2)cc1,-2.39%
3,COc1cc(NC(=O)c2[nH]cnc2C(N)=O)cc(C(=O)Nc2cccc(C(F)(F)F)c2)c1,89.9% (active)
4,CN(c1ccc2nc3ccccc3c(=O)n2n1)C1CCCCC1,84.7% (active)
5,CC(C)OCCCNC(=O)CN1C(=O)/C(=C/c2ccccc2F)Oc2ccccc21,8.17%
6,COc1ccc(OC)c(Cc2cnc3nc(N)nc(N)c3c2C)c1,8.03%
7,O=C1C=C(NS(=O)(=O)c2ccccc2)C(=O)c2ccccc21,65.7% (active)
8,Cc1ccc(NC(=O)CN2CCCCC2)c2c1CC(C)(C)O2,-7.61%
9,CC(=O)c1nc2ccccc2n1Cc1ccccc1,3.29%
10,CC(=O)c1cccc(NC(=O)C2CCN(C(=O)c3ccccc3Cl)CC2)c1,28.4%
11,CC(=O)NCCNC(=O)c1cc(-c2cccc3ccccc23)nc2ccccc12,9.13%
12,COCCN1C(=O)C(=O)/C(=C(/O)c2ccc(S(=O)(=O)N3CCOCC3)cc2)C1c1ccc(O)c(OC)c1 (stereo unspecified),-1.49%
13,COCCSc1nnc(NC(=O)c2cc(OC)c(OC)cc2[N+](=O)[O-])s1,-2.51%
14,CSc1nnc(NC(=O)c2nc(S(=O)(=O)Cc3ccc(C)cc3)ncc2Cl)s1,62.7% (active)
15,CCOc1ccc(CCNC(=O)COC(=O)C2CCN(S(=O)(=O)c3ccccc3)CC2)cc1OCC,9.54%
16,C=CCn1cc(C(=O)NCc2ccc(Cl)cc2)c(=O)c2cc(S(=O)(=O)N(CC)CC)ccc21,-5.87%
17,CC(=NNC(=S)N1CCCCCC1)c1ccccn1,58.9%
18,COc1ccc(C2NCCCC2c2ccccc2)cc1 (stereo unspecified),14.7%
19,O=c1oc2ccccc2c(=O)c2ccccc12,-0.811%
20,CC(C)(C)n1nc2c(c1NC(=O)c1ccc(S(=O)(=O)N3CCCC3)cc1)CS(=O)C2 (stereo unspecified),-11.4%
21,O=C(COC(=O)c1cnccn1)Nc1ccc(Cl)cc1C(F)(F)F,8.53%
22,Cc1cc(C)nc(S/C=C/C(=O)c2ccccc2)n1,80.6% (active)
